Source: PubChem BioAssay (EPA / NIEHS)
Calls of active or inactive are those of the source. Rule for the calls: active = hit-call score of the fitted dose curve at least 0.9, where 1 is the maximum; inactive = score below 0.9.

Assays:
[1] = APR_HepG2_NuclearSize_72hr: Apredica 72-hour HepG2 Assay for Nuclear Size (AID 2282925); details: high-content imaging, actives raise or lower the signal
In short: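 HepG2 cells were exposed to compounds at ten concentrations from 0.39 to 200 uM (duplicate, 0.5% DMSO final) for 72 hr. After fixation in 3.7% formaldehyde, nuclei were stained with Hoechst 33342 (2 ug/mL) and imaged at 20x.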

[2] = ATG_CRE_CIS: Attagene CIS-FACTORIAL HepG2 Assay for human cAMP Responsive Element (CRE) binding protein 3 (AID 2282926); details: HepG2 CRE cis-reporter, Attagene multiplexed mRNA; actives raise or lower the signal
In short: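 Human liver HepG2, transient MRTU transfection, 24 h compound exposure. Total RNA → oligo(dT) RT → PCR → 6-FAM primer extension → HpaI cut → CE. Activity called both directions vs DMSO.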

[3] = biological target: CCAAT/enhancer-binding protein beta (Homo sapiens) (UniProt P17676); test: ATG_C_EBP_CIS: Attagene CIS-FACTORIAL HepG2 Assay for human CCAAT/Enhancer Binding Protein (C/EBP) beta (AID 2282927); details: HepG2 Attagene cis-factorial transcription factor reporter; actives raise or lower the signal
Sequence of CCAAT/enhancer-binding protein beta (Homo sapiens) (P17676 whole entry, looked up, the tested form may be a part): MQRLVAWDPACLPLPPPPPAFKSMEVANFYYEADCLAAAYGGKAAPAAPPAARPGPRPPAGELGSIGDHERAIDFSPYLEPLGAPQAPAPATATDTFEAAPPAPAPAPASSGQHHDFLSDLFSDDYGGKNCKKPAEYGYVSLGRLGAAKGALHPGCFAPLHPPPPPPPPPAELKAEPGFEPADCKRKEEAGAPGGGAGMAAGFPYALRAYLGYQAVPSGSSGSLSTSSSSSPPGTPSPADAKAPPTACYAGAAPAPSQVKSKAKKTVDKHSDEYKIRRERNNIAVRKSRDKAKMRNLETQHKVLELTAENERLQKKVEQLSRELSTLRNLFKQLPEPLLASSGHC
In short: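 Chemical-treated HepG2 cells (24 h) bearing cis-regulated reporter constructs were processed for total RNA, then reverse transcription, PCR amplification, fluorescent primer extension and fragment analysis; gain- and loss-of-signal were fitted against DMSO.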

[4] = ATG_CMV_CIS: Attagene CIS-FACTORIAL HepG2 Assay for human CMV (Internal Marker) (AID 2282928); details: HepG2 CMV promoter reporter, transcription factor profiling; actives raise or lower the signal;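 note: endpoint acts as a background internal control marker rather than a target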
In short: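 HepG2 cells transiently transfected with multiple cis-regulated reporter units; 24 h compound exposure. Reporter mRNA quantified by RT-PCR, 6-FAM primer-extension labeling, HpaI digestion and capillary electrophoresis; bidirectional fitting against DMSO baseline.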

[5] = ATG_DR4_LXR_CIS: Attagene CIS-FACTORIAL HepG2 Assay for human Liver X Receptor (LXR), DR4 submotif (AID 2282929); details: HepG2 Attagene DR4 cis-reporter, mRNA transcription; actives raise or lower the signal
In short: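 Cells were transfected with multiple reporter transcription units, exposed to chemicals for 24 hours, then lysed for RNA. Reporter mRNA induction was measured by RT-PCR with capillary electrophoresis detection and fitted in both directions relative to DMSO.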

[6] = biological target: Aryl hydrocarbon receptor (Homo sapiens) (UniProt P35869); test: ATG_Ahr_CIS: Attagene CIS-FACTORIAL HepG2 Assay for human Aryl Hydrocarbon Receptor (Ahr) (AID 2282930); details: HepG2 AhR cis-factorial reporter transcription; actives raise or lower the signal
Sequence of Aryl hydrocarbon receptor (Homo sapiens) (P35869 whole entry, looked up): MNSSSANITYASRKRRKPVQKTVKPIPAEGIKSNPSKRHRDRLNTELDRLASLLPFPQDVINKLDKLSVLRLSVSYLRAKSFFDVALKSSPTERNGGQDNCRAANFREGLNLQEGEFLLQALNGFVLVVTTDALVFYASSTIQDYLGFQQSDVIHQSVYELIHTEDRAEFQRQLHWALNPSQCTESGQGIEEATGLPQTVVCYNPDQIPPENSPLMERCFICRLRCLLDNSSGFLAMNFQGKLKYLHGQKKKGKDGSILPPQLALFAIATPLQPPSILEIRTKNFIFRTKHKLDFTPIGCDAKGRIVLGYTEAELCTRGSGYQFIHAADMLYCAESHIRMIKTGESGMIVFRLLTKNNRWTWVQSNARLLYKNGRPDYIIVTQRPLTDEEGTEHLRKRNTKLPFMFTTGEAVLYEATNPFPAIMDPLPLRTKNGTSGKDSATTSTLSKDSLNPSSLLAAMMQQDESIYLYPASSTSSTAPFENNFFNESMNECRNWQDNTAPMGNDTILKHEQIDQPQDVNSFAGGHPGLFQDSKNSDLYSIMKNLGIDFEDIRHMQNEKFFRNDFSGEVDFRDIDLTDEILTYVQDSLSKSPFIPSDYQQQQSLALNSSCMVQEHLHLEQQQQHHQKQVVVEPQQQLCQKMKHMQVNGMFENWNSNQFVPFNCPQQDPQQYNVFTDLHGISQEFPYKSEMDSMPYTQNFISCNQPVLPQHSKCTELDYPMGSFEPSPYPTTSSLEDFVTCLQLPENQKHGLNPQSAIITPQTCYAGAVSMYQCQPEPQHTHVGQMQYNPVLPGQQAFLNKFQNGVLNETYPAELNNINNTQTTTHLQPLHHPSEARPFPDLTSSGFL
In short: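 Following 24 h of chemical dosing, transfected HepG2 liver cells with cis-driven reporter units were lysed for RNA; reporter mRNA was quantified via RT-PCR and capillary electrophoresis, and responses fitted bidirectionally from DMSO.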

[7] = ATG_AP_1_CIS: Attagene CIS-FACTORIAL HepG2 Assay for human Activator Protein 1 (AP-1) (AID 2282931); details: HepG2 Attagene cis-factorial AP-1 reporter mRNA; actives raise or lower the signal
In short: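 Endogenous transcription-factor activity in human HepG2 liver cells is read through a cis-promoter reporter transcript, sampled 24 h after dosing. Detection uses RT-PCR with capillary electrophoresis; values come from bidirectional fitting relative to DMSO.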

[8] = ATG_AP_2_CIS: Attagene CIS-FACTORIAL HepG2 Assay for human Activator Protein 2 (AP-2) (AID 2282932); details: HepG2 AP-2 cis-reporter, Attagene transcription factor profiling; actives raise or lower the signal
In short: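 Bidirectional curve fitting against DMSO was applied to reporter mRNA signals from HepG2 cells 24 h after dosing. Cis-promoter reporter units, transiently transfected, were read by RT-PCR plus capillary electrophoresis.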

[9] = ATG_BRE_CIS: Attagene CIS-FACTORIAL HepG2 Assay for human Bone Morphogenetic Protein (BMP) Response Element (BRE) (AID 2282933); details: HepG2 BMP response element reporter, Attagene transcription factor profiling; actives raise or lower the signal
In short: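 Fluorescence-labelled reporter cDNA fragments, separated by capillary electrophoresis, gave the signal for this component of a 52-readout multiplex. HepG2 cells were transfected, exposed to chemicals for 24 h, and compared with DMSO using bidirectional fitting.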

[10] = biological target: Retinoic acid receptor alpha (Homo sapiens) (UniProt P10276); test: ATG_DR5_RAR_CIS: Attagene CIS-FACTORIAL HepG2 Assay for human Retinoic Acid Receptor Alpha (RARE), DR5 submotif (AID 2282934); details: HepG2 Attagene cis-factorial RARE DR5 reporter, mRNA; actives raise or lower the signal;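 for AC50: reporter responds to endogenous RAR alpha beta and gamma in HepG2 not RARA alone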
Sequence of Retinoic acid receptor alpha (Homo sapiens) (P10276 whole entry, looked up): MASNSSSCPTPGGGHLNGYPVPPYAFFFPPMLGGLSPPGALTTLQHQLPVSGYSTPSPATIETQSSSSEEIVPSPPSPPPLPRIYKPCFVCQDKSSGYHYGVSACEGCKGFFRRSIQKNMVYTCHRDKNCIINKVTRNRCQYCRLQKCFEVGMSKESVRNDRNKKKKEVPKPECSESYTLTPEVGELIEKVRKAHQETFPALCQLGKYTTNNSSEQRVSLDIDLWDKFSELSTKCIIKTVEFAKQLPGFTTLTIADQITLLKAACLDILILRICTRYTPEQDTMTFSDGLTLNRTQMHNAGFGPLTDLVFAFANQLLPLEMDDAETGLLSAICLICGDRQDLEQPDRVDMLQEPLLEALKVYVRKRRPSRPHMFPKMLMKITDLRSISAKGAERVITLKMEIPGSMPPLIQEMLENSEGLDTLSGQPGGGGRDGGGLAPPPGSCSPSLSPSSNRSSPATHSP
In short: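 Transfected HepG2 reporter cells are exposed to chemicals for 24 h. Then RNA is extracted and the DR5 element reporter transcript is measured by RT-PCR and capillary electrophoresis, with bidirectional curve fitting relative to DMSO.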

[11] = ATG_M_61_CIS: Attagene CIS-FACTORIAL HepG2 Assay for M61 Transcription Factor (Internal Marker) (AID 2282937); details: HepG2 Attagene CIS-FACTORIAL M61 internal marker reporter; actives raise or lower the signal
In short: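 Cells were transfected with reporter units under cis-regulatory promoters, treated with chemicals for 24 h, then lysed for RNA. Reporter transcripts were quantified by RT-PCR and capillary electrophoresis, and activity was fitted bidirectionally against DMSO.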

[12] = ATG_EGR_CIS: Attagene CIS-FACTORIAL HepG2 Assay for human Early Growth Response 1 (EGR1) (AID 2282938); details: HepG2 Attagene CIS-FACTORIAL EGR reporter mRNA; actives raise or lower the signal
In short: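 Endogenous TF activity in HepG2 liver cells was gauged through cis-promoter reporter constructs transiently transfected. After 24 h dosing, reporter mRNA was quantified by RT-PCR and capillary electrophoresis, and curves fitted in both directions versus DMSO.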

[13] = ATG_M_19_CIS: Attagene CIS-FACTORIAL HepG2 Assay for M19 Transcription Factor (Internal Marker) (AID 2282939); details: HepG2 Attagene CIS-FACTORIAL M19 internal marker reporter; actives raise or lower the signal
In short: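 HepG2, MRTU transient transfection, 24 h dosing. Total RNA → RT-PCR → 6-FAM primer extension → HpaI digest → CE fluorescence. Bidirectional curve fit, DMSO negative control.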

[14] = ATG_ERE_CIS: Attagene CIS-FACTORIAL HepG2 Assay for Estrogen Response Element (ERE) (AID 2282940); details: HepG2 ERE cis-reporter, Attagene RNA transcript; actives raise or lower the signal
In short: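 After a 24 h chemical treatment, RNA from reporter-transfected HepG2 cells is reverse-transcribed, PCR-amplified and fluorescently labelled. Fragments separated by capillary electrophoresis give reporter signal; DMSO serves as negative control.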

[15] = ATG_Ets_CIS: Attagene CIS-FACTORIAL HepG2 Assay for human Erythroblast Transformation Specific (ETS) (AID 2282941); details: HepG2 ETS cis-reporter transcription, actives raise or lower the signal
In short: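 HepG2 cells transiently transfected with cis-promoter reporter transcription units were dosed for 24 h; reporter mRNA was measured by RT-PCR, 6-FAM primer extension, HpaI digestion and capillary electrophoresis, with bidirectional fitting against DMSO baseline.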

[16] = biological target: Hepatocyte nuclear factor 3-beta (Homo sapiens) (UniProt Q9Y261); test: ATG_FoxA2_CIS: Attagene CIS-FACTORIAL HepG2 Assay for human Forkhead box A2 (FOXA2) (AID 2282942); details: HepG2 cis-reporter transcription factor activity, 24 h; actives raise or lower the signal
Sequence of Hepatocyte nuclear factor 3-beta (Homo sapiens) (Q9Y261 whole entry, looked up): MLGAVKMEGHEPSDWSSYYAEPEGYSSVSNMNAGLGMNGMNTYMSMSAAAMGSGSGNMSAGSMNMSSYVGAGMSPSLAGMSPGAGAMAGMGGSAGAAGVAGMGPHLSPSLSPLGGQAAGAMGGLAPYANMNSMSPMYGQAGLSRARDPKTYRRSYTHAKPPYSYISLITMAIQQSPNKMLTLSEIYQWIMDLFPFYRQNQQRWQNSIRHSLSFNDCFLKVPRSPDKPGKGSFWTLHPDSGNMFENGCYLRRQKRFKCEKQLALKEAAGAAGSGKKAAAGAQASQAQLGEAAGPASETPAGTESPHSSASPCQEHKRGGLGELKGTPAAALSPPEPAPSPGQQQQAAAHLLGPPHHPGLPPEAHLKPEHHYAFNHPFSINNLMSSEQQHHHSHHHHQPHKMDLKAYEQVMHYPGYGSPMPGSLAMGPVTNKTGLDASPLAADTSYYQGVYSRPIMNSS
In short: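 Endogenous transcription factor activity was read in HepG2 cells carrying transiently transfected cis-promoter reporter units. After 24 h dosing, reporter mRNA was quantified by RT-PCR and capillary electrophoresis, and values fitted bidirectionally versus DMSO.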

[17] = ATG_FoxO_CIS: Attagene CIS-FACTORIAL HepG2 Assay for human Forkhead box O (FoxO) (AID 2282943); details: HepG2 Attagene cis-reporter, FoxO element, mRNA; actives raise or lower the signal
In short: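 24 h chemical exposure, HepG2 with transient cis-MRTU transfection. RNA extraction, oligo(dT) RT, reporter-specific PCR, primer-extension labelling, HpaI digestion, CE fragment analysis; bidirectional fit, DMSO baseline.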

[18] = ATG_GATA_CIS: Attagene CIS-FACTORIAL HepG2 Assay for human GATA Binding Protein (AID 2282944); details: HepG2 GATA cis-element reporter, Attagene multiplex mRNA; actives raise or lower the signal
In short: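 Cells: HepG2, transiently transfected with cis-regulated reporter transcription units. Exposure: 24 h. Detection: RT-PCR plus capillary electrophoresis of FAM-labeled fragments. Analysis: bidirectional, DMSO as baseline.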

[19] = biological target: Transcription factor E2F1 (Homo sapiens) (UniProt Q01094); test: ATG_E2F_CIS: Attagene CIS-FACTORIAL HepG2 Assay for human E2F Transcription Factor 1 (AID 2282935); details: HepG2 Attagene cis-reporter, E2F reporter RNA transcripts; actives raise or lower the signal
Sequence of Transcription factor E2F1 (Homo sapiens) (Q01094 whole entry, looked up): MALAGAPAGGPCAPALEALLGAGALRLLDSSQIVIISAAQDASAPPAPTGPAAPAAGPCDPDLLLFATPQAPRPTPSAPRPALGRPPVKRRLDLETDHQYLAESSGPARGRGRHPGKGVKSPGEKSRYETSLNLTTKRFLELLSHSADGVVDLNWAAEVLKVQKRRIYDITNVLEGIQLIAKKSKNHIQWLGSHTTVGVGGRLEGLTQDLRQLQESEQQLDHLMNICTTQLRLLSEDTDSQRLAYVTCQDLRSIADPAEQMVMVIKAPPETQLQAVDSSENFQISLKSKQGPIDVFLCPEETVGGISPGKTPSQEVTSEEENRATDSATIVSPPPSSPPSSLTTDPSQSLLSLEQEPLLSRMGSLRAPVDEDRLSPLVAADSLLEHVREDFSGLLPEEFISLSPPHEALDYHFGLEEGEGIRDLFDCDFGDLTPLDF
In short: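 Multiplexed cis-reporter assay: HepG2, transient transfection, 24 h dosing, mRNA quantitation by labeled RT-PCR and CE.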

[20] = ATG_E_Box_CIS: Attagene CIS-FACTORIAL HepG2 Assay for human Enhancer Box (E-box) (AID 2282936); details: HepG2 E-box cis-reporter transcription, actives raise or lower the signal
In short: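 Multiplexed CIS reporter system in transiently transfected HepG2 cells measures native transcription factor activity. Reporter RNA after 24 h exposure is profiled by RT-PCR-capillary electrophoresis.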

Measured: AC50

CCOP(=S)(OCC)Oc1nc(Cl)n(C(C)C)n1
active: [5] 6.85 µM | [14] 50 µM
not listed: [19] | [20]
inactive: all other assays above

COc1ccc(-c2ccccc2)cc1NNC(=O)OC(C)C
active: [4] 13.5 µM | [7] 14.7 µM | [9] 2.32 µM
not listed: [6] | [15] | [20]
inactive: all other assays above

CC1(C)C(C=C(Cl)Cl)C1C(=O)OC(C#N)c1cccc(Oc2ccccc2)c1 (centres undefined)
active: [5] 30.3 µM | [14] 14.6 µM
not listed: [19] | [20]
inactive: all other assays above

CCC(C)n1c(=O)[nH]c(C)c(Br)c1=O (centres undefined)
not listed: [10] | [19] | [20]
inactive: all other assays above

N#Cc1c[nH]cc1-c1cccc2c1OC(F)(F)O2
active: [2] 10.8 µM | [3] 8.24 µM | [4] 29 µM | [5] 1.19 µM | [8] 13.5 µM | [9] 22.2 µM | [14] 5.84 µM
not listed: [6] | [10] | [15]
inactive: all other assays above

CC(C)N1C(=O)N(c2ccccc2)CSC1=NC(C)(C)C
not listed: [10] | [19] | [20]
inactive: all other assays above

CCCC(=NOCC)C1=C(O)CC(CC(C)SCC)CC1=O (centres undefined)
not listed: [19] | [20]
inactive: all other assays above

COC(=O)NS(=O)(=O)c1ccc(N)cc1
active: [3] 13.2 µM
not listed: [10] | [19] | [20]
inactive: all other assays above

CC(C)Oc1cccc(NC(=O)c2ccccc2C(F)(F)F)c1
active: [2] 13.6 µM | [3] 5.21 µM | [4] 41.8 µM | [6] 22.2 µM | [9] 9.92 µM | [10] 9.42 µM | [14] 13.3 µM
not listed: [15] | [19] | [20]
inactive: all other assays above

CCCCOCN(C(=O)CCl)c1c(CC)cccc1CC
active: [2] 0.654 µM | [3] 0.647 µM
not listed: [10] | [15] | [19] | [20]
inactive: all other assays above

O=c1n(Cl)c(=O)n(Cl)c(=O)n1Cl
active: [6] 19.6 µM
not listed: [15] | [19] | [20]
inactive: all other assays above

COC(=O)NC(=S)Nc1ccccc1NC(=S)NC(=O)OC
active: [2] 29 µM | [3] 28.7 µM | [6] 73.9 µM | [9] 26.3 µM
not listed: [10] | [15] | [20]
inactive: all other assays above

CCOc1nc(F)cc2nc(S(=O)(=O)Nc3c(Cl)cccc3Cl)nn12
not listed: [10] | [20]
inactive: all other assays above

Clc1cccc(C(Cl)(Cl)Cl)n1
not listed: [10] | [15] | [19] | [20]
inactive: all other assays above

Cc1cnc(C2=NC(C)(C(C)C)C(=O)N2)c(C(=O)O)c1 (centres undefined)
active: [10] 35.4 µM
not listed: [19] | [20]
inactive: all other assays above

COCC(C)N(C(=O)CCl)c1c(C)csc1C (centres undefined)
active: [2] 1.83 µM
not listed: [10] | [15] | [19] | [20]
inactive: all other assays above
